Assay results as given in PubChem BioAssay AID540333 (Southern Research Specialized Biocontainment Screening …, 2011).
About 320 (3.2%) of roughly 10,000 compounds were called active. Many of the other results were omitted from the sample, so actives are more common in it than they were. A number with no mark means an inactive call. Cut-off read from the data, not from the text of the source: active = CPE inhibition mostly above about 9.1% (no sharp cut-off); inactive = mostly below about 7.2%.

Experiment: antivirals protecting cells from dengue CPE – CPE readout, HTS (AID 540333)
Conditions: Dengue virus CPE inhibition in host cells, at 20 µM; active compounds read high

SMILES	CPE inhibition
Cc1cc(O)c(C2=Nc3ccccc3SC(c3ccc(Cl)cc3)C2)c(=O)o1 (stereo unspecified)	5.1%
Cc1ccc(C2(CCN)CCOC(C(C)C)C2)cc1 (stereo unspecified)	7.74% (active)
CCc1ccc(-c2nc(NC(=O)c3ccc(OCC(=O)Nc4ccc(F)cc4)c(OC)c3)sc2C)cc1	0.375%
NS(=O)(=O)c1ccc(NC(=S)N2CCN(c3cccc(Cl)c3)CC2)cc1	1.62%
Cc1ccccc1NC(=O)C1CCCN1/C=C/C(=O)C(F)(F)F (stereo unspecified)	inactive
CCn1cc(CNC(=O)c2cccc([N+](=O)[O-])c2)c(C)n1	0.4%
O=C(Nc1cccc(Cl)c1)c1ccc(F)c(S(=O)(=O)NCc2cccs2)c1	11.8% (active)
CC(=O)Nc1sc(C)c(C)c1C(=O)OCC(=O)N(CC(C)C)C1CCS(=O)(=O)C1 (stereo unspecified)	1.31%
CC(Sc1nc(N)c2c3c(sc2n1)CSC(C)(C)C3)C(=O)Nc1ccccc1 (stereo unspecified)	6.62%
N/C(=N\OC(=O)Cc1ccccc1[N+](=O)[O-])c1ccncc1	0.175%
O=C(CNC1=NCCC1)c1ccc(Cl)cc1	0.59%
COC(=O)c1ccc(CNC(=O)COC(=O)CC23CC4CC(CC(Br)(C4)C2)C3)cc1	inactive
CCCOC(=O)c1ccc(NC(=O)c2cc(Cl)ccc2OC)cc1	0.345%
C[C@H](NS(=O)(=O)c1ccc(Cl)cc1)C(=O)OCC(=O)NC(=O)Nc1ccc2c(c1)OCCO2	0.475%
Cc1ccccc1-n1c(C)nnc1SCC(=O)NC1CCCc2ccccc21 (stereo unspecified)	0.065%
COc1ccc(CCNC(=O)CC2SC(=NCCc3ccccc3)NC2=O)cc1 (stereo unspecified)	inactive
O=S(=O)(Nc1ccc(N=Nc2ccc(O)c3ccccc23)cc1)c1ccccc1	10.4% (active)
CC(=O)N1CCN(CC(=O)Nc2ccccc2Sc2ccccc2)CC1	0.615%
CCC(OCC(O)CN1CCN(CCN2C(=O)c3cccc4cccc(c34)C2=O)CC1)c1ccccc1 (stereo unspecified)	inactive
Cc1ccc(C)c(NC(=O)COc2cccc3c2CCN(Cc2ccccc2)C3=O)c1	0.435%
N#CC(C#N)=C1C=CC=CN1/C(=C\c1ccco1)C(=O)c1ccc(-c2ccccc2)cc1	inactive
CC(C)(C)OC(=O)NCC(=O)Oc1cc2oc(=O)cc(-c3ccccc3)c2cc1Cl	24.3% (active)
Cc1ccc(N2C(=O)[C@@H]3C(C(=O)C(c4ccccc4)c4ccccc4)=NN[C@@H]3C2=O)cc1	0.425%

SMILES	CPE inhibition
O=C(Cn1c(COc2ccccc2)nc2ccccc21)Nc1cc(Cl)ccc1Cl	5.49%
S=C(NCc1ccncc1)Nc1ccc(Cl)cc1	0.775%
CCCCn1c(SCc2nc3ccccc3s2)nc2ccccc2c1=O	inactive
CCN(CC)c1ccc(C(=O)OCC(=O)Nc2sccc2C#N)cc1	inactive
CCCNC(=S)N1CCN(C(c2ccccc2)c2ccccc2)CC1	9.31%
O=C(CNC(=O)c1cccc(Cl)c1)N/N=C/C=C/c1ccccc1	0.175%
O=S(=O)(NC1CCCCC1Sc1ncccn1)c1ccccc1 (stereo unspecified)	inactive
O=C(NCc1nnc(SCc2ccc(C(F)(F)F)cc2)n1-c1ccccc1)C12CC3CC(CC(C3)C1)C2	9.12% (active)
CC1CCCN(c2ccc(C(=O)NCc3ccc4c(c3)OCO4)cc2[N+](=O)[O-])C1 (stereo unspecified)	0.66%
Cc1ccc(C(=O)O/N=C(\N)c2cccnc2)cc1[N+](=O)[O-]	1.06%
CC(NC(=O)COC(=O)[C@@H]1CCCN1S(=O)(=O)c1ccccc1F)C12CC3CC(CC(C3)C1)C2 (stereo partly specified)	inactive
CN(C)c1ccc(N=Nc2ccccc2C(=O)OCC(=O)N2CCCCCC2)cc1	1.56%
CC[C@@]12C(=O)N(c3cccc(Cl)c3)C(=O)N1[C@H](c1ccc(Br)cc1)[C@@H]1C(=O)N(C(C)(C)C)C(=O)[C@@H]12	23.6% (active)
COc1cc2c(cc1OC)C(=O)N1[C@H]3c4cc(Cl)ccc4OC[C@@H]3[C@H](c3ccccc3)[C@]1(C)C(=O)N2	16.3% (active)
CC(C)NC(=O)/C(C#N)=C/c1cccc(NC(=O)c2ccccc2Cl)c1	3.16%
N#C/C(=C\c1cn(Cc2cccc(F)c2)c2ccccc12)C(=O)NCc1ccco1	0.23%
CC(C)(C)[C@H]1C=C(C(=O)NCc2ccccc2)O[C@@H](OCCCCO)C1	0.655%
CCOc1ccccc1NC(=O)C(OC(=O)c1ccccc1NS(=O)(=O)c1cccs1)c1ccccc1 (stereo unspecified)	1.08%
CCOc1ccc(Br)cc1CNCCN1CCOCC1	inactive
COC(=O)c1sc2nc(C)cc(-c3ccccc3)c2c1N	inactive
CC(C)CC1Nc2ncnc(N3CCN(c4ccccn4)CC3)c2N(Cc2ccc(Cl)cc2)C1=O (stereo unspecified)	9.66% (active)
COc1ccc(NC(=O)c2ccc3c(c2)S(=O)(=O)c2ccccc2C3=O)cc1	1.25%
Cc1cccc(CN2CCc3c(OCC(=O)N4CCCc5ccccc54)cccc3C2=O)c1	4.05%
